Activity calls are given as the source filed them. How the source made its calls: active means hit-call score of the fitted dose curve at least 0.9, where 1 is the maximum; inactive means score below 0.9.

Broadly, the AC50 is the midpoint of the concentration-response curve, whichever way the signal moves.

Read-out in test [1]: TIMP metallopeptidase inhibitor 1 (TIMP1), TIMP1 (gene 7076)
In words: BSK_hDFCGF_TIMP1: BioMAP Diversity Plus: hDFCGF Assay for TIMP metallopeptidase inhibitor 1 (TIMP1) Biomarker Activity (AID 2283062). Conditions: primary human foreskin fibroblasts; actives raise or lower the signal. Put shortly:
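Bidirectional curve fitting against DMSO baseline yielded this endpoint, based on ELISA detection of TIMP-1 in primary human foreskin fibroblasts exposed to compound for 24 h.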

Read-out in test [2]: Monokine induced gamma interferon (MIG), CXCL9 (gene 4283)
In words: BSK_hDFCGF_MIG: BioMAP Diversity Plus: hDFCGF Assay for Monokine induced gamma interferon (MIG) Biomarker Activity (AID 2283063). The conditions noted are these: primary human foreskin fibroblasts; actives raise or lower the signal. A digest of the protocol:
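Endpoint derived by bidirectional fitting relative to DMSO; MIG quantified via ELISA in primary human foreskin fibroblasts harvested 24 h after dosing.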

Read-out in test [3]: Matrix Metallopeptidase 1 (MMP1), MMP1 (gene 4312)
In words: BSK_hDFCGF_MMP1: BioMAP Diversity Plus: hDFCGF Assay for Matrix Metallopeptidase 1 (MMP1) Biomarker Activity (AID 2283064). The conditions noted are these: primary human foreskin fibroblasts; actives raise or lower the signal. A digest of the protocol:
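Primary human foreskin fibroblasts exposed to chemicals for 24 h; MMP1 measured by ELISA. Cytotoxicity tracked by SRB staining in parallel cultures; bidirectional fit relative to DMSO.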

Read-out in test [4]: Plasminogen activator inhibitor-1 (PAI1), SERPINE1 (gene 5054)
In words: BSK_hDFCGF_PAI1: BioMAP Diversity Plus: hDFCGF Assay for Plasminogen activator inhibitor-1 (PAI1) Biomarker Activity (AID 2283066). Conditions: primary human foreskin fibroblasts; actives raise or lower the signal. A digest of the protocol: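 PAI-1 levels, determined by ELISA, served as the endpoint in human foreskin fibroblast cultures exposed to compound for 24 h, with DMSO as baseline.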

Read-out in test [5]: Intercellular Adhesion Molecule 1 (ICAM1), ICAM1 (gene 3383)
In words: BSK_KF3CT_ICAM1: BioMAP Diversity Plus: KF3CT Assay for Intercellular Adhesion Molecule 1 (ICAM1) Biomarker Activity (AID 2283067). Conditions: primary human keratinocytes with fibroblasts; actives raise or lower the signal. A digest of the protocol:
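Bidirectional curve fitting against a DMSO baseline was applied to ICAM-1 ELISA signal from primary human skin co-cultures harvested 24 h after treatment, with SRB staining of parallel wells for overt cytotoxicity.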

Read-out in test [6]: Interferon-gamma inducible Protein 10 (IP10), CXCL10 (gene 3627)
In words: BSK_KF3CT_IP10: BioMAP Diversity Plus: KF3CT Assay for Interferon-gamma inducible Protein 10 (IP10) Biomarker Activity (AID 2283068). The conditions noted are these: primary human keratinocytes with fibroblasts; actives raise or lower the signal. Put shortly:
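ELISA read-out of IP-10 after 24 h chemical dosing of human skin primary co-culture (keratinocytes, foreskin fibroblasts). Gain or loss of signal relative to DMSO, bidirectional curve fit.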

Test [7] can be described thus: BSK_KF3CT_SRB: Viability Assessment in the BioMAP Diversity Plus: KF3CT Assay (AID 2283069).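 Further: total protein by sulforhodamine B staining as a cytotoxicity measure; read 24 h after compound addition; fitted for both signal gain and loss against DMSO baseline.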 The conditions noted are these: primary human keratinocytes with fibroblasts. A digest of the protocol:
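Human keratinocyte and foreskin fibroblast co-culture exposed to chemical for 24 h. Total protein measured in parallel cultures by 0.1% sulforhodamine B staining after 10% TCA fixation, read at 560 nm; bidirectional fit relative to DMSO.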

Read-out in test [8]: Interleukin-1 alpha (IL1a), IL1A (gene 3552)
In words: BSK_KF3CT_IL1a: BioMAP Diversity Plus: KF3CT Assay for Interleukin-1 alpha (IL1a) Biomarker Activity (AID 2283070). The conditions noted are these: primary human keratinocytes with fibroblasts; actives raise or lower the signal. A digest of the protocol: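 Primary human keratinocyte plus foreskin fibroblast co-culture, dosed and measured at 24 h in 96-well plates. IL-1a level quantified by ELISA; bidirectional fit relative to DMSO.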

Read-out in test [9]: TIMP metallopeptidase inhibitor 2 (TIMP2), TIMP2 (gene 7077)
In words: BSK_KF3CT_TIMP2: BioMAP Diversity Plus: KF3CT Assay for TIMP metallopeptidase inhibitor 2 (TIMP2) Biomarker Activity (AID 2283071). Conditions: primary human keratinocytes with fibroblasts; actives raise or lower the signal. Put shortly: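 Keratinocyte–fibroblast co-culture, 24 h exposure; TIMP-2 ELISA, DMSO-normalised bidirectional fit. Parallel SRB (0.1%, TCA-fixed, 560 nm) total-protein staining gauges cytotoxicity.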

Read-out in test [10]: C-C motif chemokine 2 (Homo sapiens) (UniProt P13500)
In words: BSK_KF3CT_MCP1: BioMAP Diversity Plus: KF3CT Assay for Monocyte Chemoattractant Protein 1 (MCP1/CCL2) Biomarker Activity (AID 2283073). Conditions: primary human keratinocytes with fibroblasts; actives raise or lower the signal. A digest of the protocol:
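Biomarker MCP-1 is measured by ELISA in primary human keratinocytes co-cultured with foreskin fibroblasts, 24 h after chemical treatment; DMSO serves as the negative control and activity baseline.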

Read-out in test [11]: Matrix Metallopeptidase 9 (MMP9), MMP9 (gene 4318)
In words: BSK_KF3CT_MMP9: BioMAP Diversity Plus: KF3CT Assay for Matrix Metallopeptidase 9 (MMP9) Biomarker Activity (AID 2283074).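 On AC50: MMP9 protein level quantified by ELISA in the co-culture.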 Conditions: primary human keratinocytes with fibroblasts; actives raise or lower the signal. Put shortly:
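Human keratinocyte and foreskin fibroblast co-culture exposed to chemicals for 24 h; MMP9 biomarker measured by ELISA, bidirectional fitting relative to DMSO; cytotoxicity tracked by SRB total protein staining in parallel cultures.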

Read-out in test [12]: urokinase plasminogen activator (uPA), PLAU (gene 5328)
In words: BSK_KF3CT_uPA: BioMAP Diversity Plus: KF3CT Assay for urokinase plasminogen activator (uPA) Biomarker Activity (AID 2283075). The conditions noted are these: primary human keratinocytes with fibroblasts; actives raise or lower the signal. A digest of the protocol: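 Primary human keratinocyte/foreskin fibroblast co-culture exposed to chemical; uPA measured by ELISA at 24 h. Bidirectional fit versus DMSO, with parallel SRB total-protein staining for cytotoxicity.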

Read-out in the next test: CD40, CD40 (gene 958)
In words: BSK_LPS_CD40: BioMAP Diversity Plus: LPS Assay for CD40 Biomarker Activity (AID 2283076). Conditions: primary human HUVEC with PBMC; actives raise or lower the signal. Put shortly:
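Using a multiplexed primary human co-culture (umbilical vein endothelium plus PBMC), CD40 was read by ELISA 24 h after dosing, with cytotoxicity tracked by sulforhodamine B staining of parallel cultures and activity fitted bidirectionally versus DMSO.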

Read-out in test [13]: E-selectin (Homo sapiens) (UniProt P16581)
In words: BSK_LPS_Eselectin: BioMAP Diversity Plus: LPS Assay for Eselectin Biomarker Activity (AID 2283077). The conditions noted are these: primary human HUVEC with PBMC; actives raise or lower the signal. A digest of the protocol:
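Dose chemical onto LPS-driven HUVEC/PBMC co-culture; after 24 h, run ELISA for E-selectin; fit up- and down-going responses relative to DMSO control.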

Read-out in test [14]: Interleukin-8 (IL8), CXCL8 (gene 3576)
In words: BSK_LPS_IL8: BioMAP Diversity Plus: LPS Assay for Interleukin-8 (IL8) Biomarker Activity (AID 2283078). The conditions noted are these: primary human HUVEC with PBMC; actives raise or lower the signal. A digest of the protocol:
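In this LPS system, chemical-treated human umbilical vein endothelium/PBMC co-cultures were harvested at 24 h for IL-8 ELISA.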

Test [15] is described as follows: BSK_LPS_SRB: Viability Assessment in the BioMAP Diversity Plus: LPS Assay (AID 2283079).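 Further: total protein by sulforhodamine B absorbance as a cytotoxicity measure; measured one day after compound addition; fitted in both directions against DMSO so loss or gain of signal counts.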 Conditions: primary human HUVEC with PBMC. Put shortly:
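Cytotoxicity endpoint in human endothelial–PBMC co-culture: 24 h exposure, then SRB (0.1%) staining, 560 nm read.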

Read-out in test [16]: Monocyte Chemoattractant Protein-1 (MCP1), CCL2 (gene 6347)
In words: BSK_LPS_MCP1: BioMAP Diversity Plus: LPS Assay for Monocyte Chemoattractant Protein-1 (MCP1) Biomarker Activity (AID 2283081).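 On AC50: secreted MCP-1 protein quantified by ELISA in culture supernatant.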 Conditions: primary human HUVEC with PBMC; actives raise or lower the signal. Put shortly:
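Values derive from bidirectional fitting against DMSO of ELISA-measured MCP-1 in a human primary endothelial and mononuclear cell co-culture, 24 h after chemical addition under LPS activation.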

Read-out in test [17]: Interleukin-1 alpha (IL1a), IL1A (gene 3552)
In words: BSK_LPS_IL1a: BioMAP Diversity Plus: LPS Assay for Interleukin-1 alpha (IL1a) Biomarker Activity (AID 2283080). The conditions noted are these: primary human HUVEC with PBMC; actives raise or lower the signal. Put shortly: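 Primary human HUVEC and PBMC co-culture stimulated with LPS is dosed and harvested at 24 h. Both increases and decreases in ELISA-measured IL-1a are scored relative to DMSO.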

Read-out in test [18]: Transforming growth factor beta 1 (TGFb1), TGFB1 (gene 7040)
In words: BSK_KF3CT_TGFb1: BioMAP Diversity Plus: KF3CT Assay for Transforming growth factor beta 1 (TGFb1) Biomarker Activity (AID 2283072). The conditions noted are these: primary human keratinocytes with fibroblasts; actives raise or lower the signal. A digest of the protocol: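 Signal changes in either direction, relative to DMSO, define activity here. TGF-b1 is read by ELISA from a human keratinocyte-fibroblast co-culture 24 h post-dose.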

Sequence of E-selectin (Homo sapiens) (P16581 whole entry, looked up): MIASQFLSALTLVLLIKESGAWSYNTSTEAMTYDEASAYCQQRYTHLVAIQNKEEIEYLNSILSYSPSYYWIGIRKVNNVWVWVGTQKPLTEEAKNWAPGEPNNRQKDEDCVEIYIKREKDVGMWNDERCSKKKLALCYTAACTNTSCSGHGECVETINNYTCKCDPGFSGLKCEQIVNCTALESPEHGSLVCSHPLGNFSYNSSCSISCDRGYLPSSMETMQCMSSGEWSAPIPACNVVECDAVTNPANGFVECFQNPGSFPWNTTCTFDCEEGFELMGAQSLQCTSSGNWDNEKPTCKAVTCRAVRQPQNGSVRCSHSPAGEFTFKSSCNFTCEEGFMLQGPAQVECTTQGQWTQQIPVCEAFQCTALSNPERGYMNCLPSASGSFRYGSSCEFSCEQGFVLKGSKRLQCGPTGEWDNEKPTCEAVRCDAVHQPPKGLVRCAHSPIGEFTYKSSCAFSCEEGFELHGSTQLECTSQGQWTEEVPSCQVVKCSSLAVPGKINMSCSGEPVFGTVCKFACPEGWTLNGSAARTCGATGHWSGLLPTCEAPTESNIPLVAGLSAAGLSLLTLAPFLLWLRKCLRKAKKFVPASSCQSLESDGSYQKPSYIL

As for `CCCCCCC(C)OC(=O)COc1nc(F)c(Cl)c(N)c1Cl` (stereo unspecified), the AC50 was 26 µM (active) in test [1]; 15 µM (active) in [2]; 30.3 µM (active) in [3]; 25.8 µM (active) in test [4]; 31.4 µM (active) in test [5]; 30.4 µM (active) in test [7]. The concentration at half-maximal activity (AC50) in test [8] is 33.3 µM (active); in test [9], 31.6 µM (active); in test [12] it was 20 µM (active); with CD40, CD40 (gene 958), 29.9 µM (active); in [13] it was 30.7 µM (active); in [14], 36.8 µM (active). In addition, the results for the concentration at half-maximal activity (AC50) in [15] and in [16] were 38.4 µM (active) and 31 µM (active), respectively. For the same molecule, the outcome in [6], in test [10] and in test [11] was inactive.

With `S=C([S-])NCCNC(=S)[S-].[Mn+2]`, the outcome in [1], in test [7], in [8], in test [9], in test [10] and in test [12] was inactive. Further, the outcome with CD40, CD40 (gene 958) is “inactive”; in test [14], “inactive”; in test [15], “inactive”; in [17], “inactive”; in [16], “inactive”. The concentration at half-maximal activity (AC50) in [2] is 32.4 µM (active); in [3], 4.73 µM (active); in [4], 16.4 µM (active); in test [6], 27.4 µM (active); in test [11] it was 36.6 µM (active); in test [13], 7.58 µM (active).

`C[C@]12CC[C@@H]3c4ccc(O)cc4C[C@@H](CCCCCCCCCS(=O)CCCC(F)(F)C(F)(F)F)[C@H]3[C@@H]1CC[C@@H]2O` (stereo partly specified): the outcome in [1], in test [2], in test [3], in test [5], in [6] and in test [7] was inactive. Besides, the outcome in [8] is “inactive”; in test [9] it was “inactive”; in test [10], “inactive”; in [11], “inactive”; in test [12], “inactive”; with CD40, CD40 (gene 958), “inactive”. The result in test [13], in [14], in test [15], in [17] and in test [16] was inactive. Further, the AC50 in test [4] was 1.64 µM (active).

With `CCOC(=O)COc1cc(-n2ncc(C(F)(F)F)c(C)c2=O)c(F)cc1Cl`, the result in [1], in test [2], in test [3], in test [4], in [5] and in test [6] was inactive. The outcome in [7], in test [8], in [9], in [18], in [10] and in test [11] was inactive. Besides, the outcome in test [12] was “inactive”; in the test with CD40, CD40 (gene 958), “inactive”; in test [13], “inactive”; in test [14], “inactive”; in test [15], “inactive”; in test [17] it was “inactive”. For the same molecule, the result in [16] was inactive.
